# Compound activity deposited in PubChem by several laboratories.
# Only some compounds are listed: those with a hit (about 1.2% of all), similar ones and a draw of the others.
# TNF death inh = inhibitors of TNF-alpha induced necroptosis in Jurkat FADD-/- cells. AID 463075. activation (protection from cell death), % at 10 µM. Jurkat FADD-/- TNF necroptosis rescue, ATP luminescence, 24 h; 0 = TNF only, 100 = no-TNF cells. actives 0.068% (n = 220,000);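 active means activation, meaning protection from cell death, of at least 50% relative to plate controls; inactive means activation below 50%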;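 further: necroptosis triggered by 40 ng/mL TNF-alpha added together with compound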
# zVAD death inh = L929 zVAD cell death inhibition; L929 zVAD necroptosis rescue, ATP luminescence, 24 h; with zVAD 60 µM; viability rescue, % at 10 µM; actives 0.38% (n = 220,000);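 active means activation, scaled between plate controls, above about 75%, limit read from the data; inactive means activation under that limit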
# eIF4E-4G inh = eIF4E/eIF4G interaction inhibition in translation initiation. actives 0.37% (n = 220,000). P63073+Q04637. TR-FRET eIF4E-eIF4GI(517-606) binding, 2 h. inhibition, % at 21.7 µM;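 active means inhibition above about 30%, limit read from the data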
# EBV gp42 inh = EBV gp42 inhibition; Fluorescence polarization binding assay, mP read-out; inhibition, % (tested at 21.74 µM); actives 0.42% (n = 220,000); AID 1085; in the data active means inhibition above about 50%
# Hits are given with their value; - = inactive; . = no result given; [ ] = remark or other dose.
SMILES,TNF death inh,zVAD death inh,eIF4E-4G inh,EBV gp42 inh
CC1CCCC(NC(=O)COC(=O)CN2C(=O)C3CCCCC3C2=O)C1C (stereo unspecified),-,-,-,-
CCSc1ccc2nnc(-c3cccc(F)c3)n2n1,-,-,56,-
C/C(=N\N1CCN(C2c3ccccc3-c3ccccc32)CC1)c1ccncc1,-,-,-,117
Cc1cccc(C)c1NC(=O)COC(=O)c1c2c(nc3ccccc13)/C(=C\c1ccc3c(c1)OCO3)CCC2,-,-,-,98
S=C(Nc1ccccc1)N1N=CCC1c1ccccc1 (stereo unspecified),90.7,-,-,-
O=c1c2ccccc2sn1-c1ccccc1,-,-,53.8,-
O=C(O)/C=C/c1cn(-c2ccccc2)nc1-c1cccc([N+](=O)[O-])c1,-,-,-,-
Cc1cc2nc3c(=O)n(C4CCCCC4)c(=O)[nH]c3nc2cc1N,-,-,-,141
CC1(C)CC(=O)C2=C(C1)OC(N)=C(C#N)[C@@H]2c1ccccc1[N+](=O)[O-],-,-,-,54.0
N#CC1=C(N)Oc2c(oc(CO)cc2=O)C1c1ccccc1[N+](=O)[O-] (stereo unspecified),-,-,-,-
Cc1ccc([N+](=O)[O-])cc1NC(=O)Cc1ccc(F)cc1,-,-,-,-
Cc1ccccc1N1C(=O)c2cccc3c(N(C)CCO)ccc(c23)C1=O,-,-,-,126
Cc1c(C(=O)NCCSCc2c(F)cccc2Cl)cnn1-c1ccc(Cl)cc1,-,-,-,52
O=C(Nc1ccc(Cl)c(Cl)c1)Nc1nnc(-c2ccncc2)s1,-,-,38,83
CCn1cc(CNC(=S)Nc2cccc(Cl)c2C)cn1,-,-,-,-
C=C(C)CSc1nnc2n(Cc3ccccc3)c(=O)c3c4c(sc3n12)CCC4,51,-,-,-
Cc1c(NC(=O)c2cc(CC(C)C)on2)c(=O)n(-c2ccccc2)n1C,-,-,34[fluorescence artefact?],-
CNc1nc(-c2ccccc2)[n+](-c2ccc(C)cc2)s1,-,-,39,-
Cc1cc(C)cc(NC(=O)c2ccc(CSc3nnnn3C)cc2)c1,-,-,-,-
O=C(Nc1ccc(O)c(C(=O)O)c1)Oc1ccccc1,-,-,-,-
O=C(O)C1CC(c2ccccc2F)=NO1 (stereo unspecified),-,-,48,-
Cn1c(Cc2cccs2)nnc1SCc1nc2ccccc2[nH]1,-,-,-,-
O=C(O)CSc1ncnc2sc3c(c12)CCCC3,-,-,-,-
CC(=O)NCCCc1nc2ccccc2n1Cc1c(F)cccc1Cl,-,-,-,-
CC(C)c1cc(C(=O)NNC(=S)NCc2ccco2)c(O)c(C(C)C)c1,-,-,-,-
SMILES,TNF death inh,zVAD death inh,eIF4E-4G inh,EBV gp42 inh
Cc1ccc(-n2c(N)c(C(=O)NCc3ccco3)sc2=S)cc1,-,-,-,-
CCOC(=O)C1(Cc2ccc(Cl)cc2)CCN(C(=O)c2cscn2)CC1,-,-,-,-
CC12CCC(C(=O)N3CCC(Cc4ccccc4)CC3)(C(=O)C1=O)C2(C)C (stereo unspecified),-,-,-,-
COc1ccc(-c2nc3cc(NC(=O)Cc4ccc(OC)c(OC)c4)ccc3o2)cc1,-,89,-,-
COc1ccc2nc(NC(=S)N(C)C)sc2c1,-,-,41[fluorescence artefact?],-
O=C(OCC(=O)N1CCN(C(=O)c2ccco2)CC1)c1cc(-c2ccccc2)nc2ccccc12,-,-,-,-
Cc1nc(/C=C\C(=O)O)c2cc(C)oc2n1,-,-,-,-
Cc1ccc(-n2c(Cl)c(Cl)nc(Cl)c2=O)cc1,-,-,-,-
Cn1cccc1-c1cc(C(=O)N2CCc3c([nH]c4ccccc34)C2c2ccccn2)[nH]n1 (stereo unspecified),-,-,73.4,-
CCCc1cc(=O)[nH]c(SCCCCN2C(=O)c3ccccc3C2=O)n1,-,-,-,-
C=CCN1C(=O)CS/C1=N\N=C\c1cccc([N+](=O)[O-])c1,-,-,-,-
CC1(c2ccc3noc(-c4ccc(F)cc4)c3c2)OCCO1,-,-,-,86.2
Cc1ccc(-c2ccc(/C=C3/NC(=O)NC3=O)o2)cc1[N+](=O)[O-],-,-,-,-
C(=N\N1CCN(C2c3ccccc3-c3ccccc32)CC1)/c1ccncc1,-,-,-,-
CC(=O)Nc1ccc(N=Cc2ccc[nH]2)cc1,-,-,-,-
C=CCC1(/C=N/O)CCOC(C)(C)C1 (stereo unspecified),-,-,-,-
Cc1cc(S(=O)(=O)Nc2nc(CN3CCOCC3)nc3sc4c(c23)CCCC4)ccc1F,-,-,-,-
Cc1ccc([N+](=O)[O-])cc1NC(=O)Cc1cccs1,-,-,37,-
N#Cc1cc2c([nH]c1=S)CCCCCC2,-,-,-,-
COc1ccc(C2CC(=O)Oc3c(C(CCN4CCCC(C)C4)c4ccc(N(C)C)cc4)c(OC)cc(OC)c32)cc1 (stereo unspecified),-,-,42.5,-
Cc1cc(/C=C(/C#N)c2nc3ccccc3[nH]2)c(C)n1-c1cc(C(=O)O)cc(C(=O)O)c1,-,-,-,129.0
NC(=O)CC(NC(=O)c1ccccc1)c1ccc(NCCc2cccc(F)c2)c([N+](=O)[O-])c1 (stereo unspecified),-,-,96,-
FC(F)(F)c1ccc2c(c1)[nH]c(=S)n2C1CC1,-,-,-,-
CCOc1cc(C2c3c(n[nH]c3C)C(=O)N2c2ccc(C)cc2)ccc1O (stereo unspecified),-,-,65,-
CCNC(=O)c1ccc(CSc2ccc(Cl)cc2)cc1,-,-,36.4,-
SMILES,TNF death inh,zVAD death inh,eIF4E-4G inh,EBV gp42 inh
O=C(NCc1ccc2c(c1)OCO2)c1ccc2c(c1)OCCO2,-,-,69,-
O=C(O)/C=C/c1cn(-c2ccccc2)nc1-c1ccc(-c2ccc([N+](=O)[O-])cc2)o1,-,-,-,65.9
COc1ccccc1N1CC=C(c2cccc([N+](=O)[O-])c2)NC1=O,-,-,-,-
Oc1csc(Cc2nc(-c3ccccc3F)cs2)n1,-,-,-,-
CC(C)c1nnc(NC(=O)CCC(=O)N2CCN(c3ccccn3)CC2)s1,-,-,-,-
CCCCn1nc(-c2ccccc2)c2nc3ccccc3nc21,-,-,-,154
COc1ccc(C(=O)NCc2nnc(SCC(=O)N3CCc4ccccc43)n2CCc2ccccc2)cc1,-,-,-,-
Cc1nc(CS(=O)(=O)c2ccccn2)sc1C(=O)NNC(=O)c1ccc(Cl)cc1,-,-,-,-
CN(C)c1ccc(/C=N/NC(=O)c2ccccn2)cc1,-,-,-,-
COc1ccc(C(O)Cn2cc([N+](=O)[O-])nc2C)cc1 (stereo unspecified),-,-,-,-
COc1ccc(-c2nc(-c3cccc([N+](=O)[O-])c3O)cc(=O)o2)cc1OC,-,-,-,-
O=C(OCC(=O)N1CCN(C(=O)c2ccco2)CC1)c1cn(-c2ccccc2)nc1-c1ccccc1,-,79,-,-
O=C(NNC(=O)c1ccc(NC(=O)c2ccccc2)cc1)c1ccccc1,-,-,-,-
COc1ccc(N2CCN(C(=O)CCNC(=O)Cn3ccc4ccccc4c3=O)CC2)cc1,-,-,78,-
CCOC(Cn1ccc(=O)[nH]c1=O)OCC,-,-,-,-
COc1ccc2c(c1)O[C@H](c1ccc3c(c1)OCO3)[C@@H](O)C2=O,-,79.4,-,-
Cc1ccc(-n2cccc2/C=C2\C(=N)N3N=C(c4ccco4)SC3=NC2=O)cc1,-,-,55.5,67.3
